Several values for one entry are separate records, joined by “and”; a condition that tells them apart may be missing. Equal values may be shown once. Results filed as inconclusive are left out. Entries that show only a call come without a potency. Activity calls are given as the source filed them. Unless noted, calls follow the shape of the dose curve; as a rule, active = well fitted inhibition curve with a large enough effect; inconclusive = small, poorly fitted or top-dose-only effect; inactive = flat fitted curve, though single readings scatter. Numbered stars: 1 amine (or outer) side, 2 acyl side, 3 side chain; on linkers, the order of the positions; unused ones are H or OH. Bridge positions count the residues as written; N and C are the ends. Square brackets hold non-standard residues; d marks the D form. Peptide text beside a SMILES is read from it. I, II: the chains in the order shown. Actinocin(9to1) = Cc1c2oc3c(C)ccc(C(=O)[*:1])c3nc-2c(C(=O)[*:2])c(N)c1=O; NMeV = CN[C@H](C(=O)O)C(C)C; Sar = CNCC(=O)O
Key:
[1] = target: Vitamin D3 receptor (Homo sapiens) (UniProt P11473); test: qHTS assay for small molecule antagonists of vitamin D receptor signaling (AID 588541; calls by dose curve;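 also: receptor activated by calcitriol during compound treatment; series mostly up to about 77 µM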)
Summary of the method: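 VDR-UAS-bla HEK293T cells (2000/well, 2% charcoal-stripped FBS) were treated with titrated compounds plus 1-alpha,25-dihydroxyvitamin D3 (50 nM or 3 nM final) for 16 h at 37 C. CCF4 beta-lactamase fluorescence was read; Hill fits gave IC50.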

[2] = target: Vitamin D3 receptor (Homo sapiens) (UniProt P11473); test: qHTS assay for small molecule agonists of vitamin D receptor signaling (AID 588543; calls by dose curve)
Summary of the method: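 β-lactamase reporter, VDR-UAS-bla HEK293T, agonist mode. Cells plated 5 h at 37 °C, compound titration 16 h at 37 °C, CCF4 dye 2 h RT, ratio 460/530 nm. Hill fit → EC50, efficacy vs 50 nM 1α,25-(OH)2D3.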

[3] = qHTS assay for small molecule agonists of retinoid X receptor alpha signaling (AID 588544; calls by dose curve); conditions: HEK293T RXRa-UAS-bla, beta-lactamase reporter, 18 h; 530 nm emission
[4] = target: Retinoic acid receptor RXR-alpha (Homo sapiens) (UniProt P19793); test: as above
[5] = target: Thyroid hormone receptor beta (Homo sapiens) (UniProt P10828); test: qHTS assay for small molecule antagonists of thyroid hormone receptor beta signaling (AID 588547; active = well fitted inhibition curve with a large enough effect in the signal ratio, with a control signal flat, not every such curve was filed as active; the % refers to the signal ratio; also: potency is read from the fitted curve at half-maximal effect;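 as to activity change % (negative = inhibition): cells stimulated with 0.4 nM T3 agonist during compound exposure; series mostly up to about 77 µM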); conditions: TR-UAS-bla HEK293, beta-lactamase ratio, antagonist mode, 18 h
Summary of the method: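 TR-UAS-bla GripTite HEK293 cells in 2% charcoal/dextran FBS medium were preincubated 4 h at 37 C, given compound (0.59 nM to 92 uM) plus 0.4 nM T3 (final) for 18 h, then CCF4 for 2 h at RT; Hill fit gave IC50.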

[6] = target: Voltage-gated inwardly rectifying potassium channel KCNH2 (Homo sapiens) (UniProt Q12809); test: qHTS Assay for Small Molecule Inhibitors of the Human hERG Channel Activity (AID 588834);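 also: top concentration of the series differs between compounds; lower thallium flux fluorescence means stronger hERG block; nearly all actives have a fitted effect of over 50% in size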
Summary of the method: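 Concentration-response qHTS measuring drop in thallium-sensitive dye signal. U2OS cells carrying BacMam hERG; compound exposure ~10 min, then stimulation buffer and 2 min read at 1 sec intervals.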

[7] = target: Luciferin 4-monooxygenase (Photinus pyralis) (UniProt P08659); test: Biochemical firefly luciferase enzyme assay for NPC (AID 624030);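 also: purified P. pyralis luciferase at 10 nM with luciferin and ATP substrate; series mostly up to about 59 µM; nearly all actives have a fitted effect of over 70% in size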
Summary of the method: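 Counter-screen for direct inhibition of the luciferase enzyme by approved-drug library compounds, run at 10 nM enzyme in 50 mM Tris acetate (final). Luminescence was read within 5 min of enzyme-buffer addition and normalized to PTC124 versus DMSO (0%).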

[8] = target: Thyroid hormone receptor beta (Homo sapiens) (UniProt P10828); test: qHTS assay for small molecule agonists of thyroid hormone receptor beta signaling (AID 588545; calls by dose curve)
Summary of the method: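 Agonist-mode beta-lactamase reporter assay, HEK 293 cells, 2% charcoal/dextran FBS; cells plated 4 hrs, compound 18 hrs at 37 C, CCF4 2 hrs RT. Normalized to 10 nM T3 (100%) and DMSO (0%); Hill fit gives EC50, efficacy.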

[9] = qHTS assay for small molecule antagonists of retinoid X receptor alpha signaling (AID 588546; active = well fitted inhibition curve with a large enough effect in the signal ratio, with a control signal flat, not every such curve was filed as active; the % refers to the signal ratio; also: potency is read from the fitted curve at half-maximal effect;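 as to max response: cells stimulated with 9-cis-retinoic acid as agonist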); conditions: HEK293T RXRa-UAS-bla, beta-lactamase ratio, antagonist mode; measured here: W530 green channel, cytotoxicity proxy
Summary of the method: (§1)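 Beta-lactamase reporter inhibition, read as CCF4 fluorescence ratio (ex 405, em 460/530 nm) after 2 h at RT. HEK293T UAS-bla cells, 2500/well, were stimulated with 9-cis-RA at 500 or 100 nM final alongside test compound for 18 h at 37 C.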

[10] = target: Retinoic acid receptor RXR-alpha (Homo sapiens) (UniProt P19793); test: as above; conditions: HEK293T RXRa-UAS-bla, beta-lactamase ratio, antagonist mode
Summary of the method: as §1

Sequence of Vitamin D3 receptor (Homo sapiens) (P11473 whole entry, looked up): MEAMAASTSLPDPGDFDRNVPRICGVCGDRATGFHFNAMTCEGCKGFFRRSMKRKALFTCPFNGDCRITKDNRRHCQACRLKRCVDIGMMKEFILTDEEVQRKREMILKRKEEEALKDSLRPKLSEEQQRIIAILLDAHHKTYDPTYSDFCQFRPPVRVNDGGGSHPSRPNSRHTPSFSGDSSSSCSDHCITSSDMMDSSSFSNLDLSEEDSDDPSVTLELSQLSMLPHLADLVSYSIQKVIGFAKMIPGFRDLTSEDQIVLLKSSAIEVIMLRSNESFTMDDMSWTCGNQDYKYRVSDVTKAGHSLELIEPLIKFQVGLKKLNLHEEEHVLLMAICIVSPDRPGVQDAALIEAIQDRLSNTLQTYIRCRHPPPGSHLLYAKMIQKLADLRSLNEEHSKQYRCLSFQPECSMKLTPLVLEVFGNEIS
Sequence of Thyroid hormone receptor beta (Homo sapiens) (P10828 whole entry, looked up): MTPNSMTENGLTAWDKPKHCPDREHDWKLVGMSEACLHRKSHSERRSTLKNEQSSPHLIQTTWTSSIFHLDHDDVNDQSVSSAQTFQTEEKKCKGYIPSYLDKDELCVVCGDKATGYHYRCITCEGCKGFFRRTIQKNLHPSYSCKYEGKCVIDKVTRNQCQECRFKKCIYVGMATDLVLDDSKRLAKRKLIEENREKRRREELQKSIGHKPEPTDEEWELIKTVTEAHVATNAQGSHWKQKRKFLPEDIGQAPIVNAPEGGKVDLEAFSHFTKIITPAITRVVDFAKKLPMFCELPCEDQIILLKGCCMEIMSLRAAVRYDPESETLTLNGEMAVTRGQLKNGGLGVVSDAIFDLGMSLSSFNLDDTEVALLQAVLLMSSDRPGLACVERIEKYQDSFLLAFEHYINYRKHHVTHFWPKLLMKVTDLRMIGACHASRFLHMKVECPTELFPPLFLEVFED
Sequence of Luciferin 4-monooxygenase (Photinus pyralis) (P08659 whole entry, looked up): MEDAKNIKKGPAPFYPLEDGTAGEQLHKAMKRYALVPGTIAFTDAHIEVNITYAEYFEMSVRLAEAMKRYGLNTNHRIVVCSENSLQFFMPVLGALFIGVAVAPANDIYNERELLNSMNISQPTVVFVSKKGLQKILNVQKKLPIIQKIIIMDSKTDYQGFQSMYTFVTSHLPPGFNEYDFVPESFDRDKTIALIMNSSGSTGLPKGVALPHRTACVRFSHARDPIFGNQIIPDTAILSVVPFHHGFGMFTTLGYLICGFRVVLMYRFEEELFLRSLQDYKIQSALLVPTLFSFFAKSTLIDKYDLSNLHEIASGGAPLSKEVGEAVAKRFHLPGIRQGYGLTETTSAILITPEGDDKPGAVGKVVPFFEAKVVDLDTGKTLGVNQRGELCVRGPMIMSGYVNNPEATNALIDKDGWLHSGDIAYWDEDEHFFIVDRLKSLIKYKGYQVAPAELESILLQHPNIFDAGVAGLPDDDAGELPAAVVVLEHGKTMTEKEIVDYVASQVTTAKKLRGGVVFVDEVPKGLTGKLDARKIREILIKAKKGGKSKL
Sequence of Voltage-gated inwardly rectifying potassium channel KCNH2 (Homo sapiens) (Q12809 whole entry, looked up): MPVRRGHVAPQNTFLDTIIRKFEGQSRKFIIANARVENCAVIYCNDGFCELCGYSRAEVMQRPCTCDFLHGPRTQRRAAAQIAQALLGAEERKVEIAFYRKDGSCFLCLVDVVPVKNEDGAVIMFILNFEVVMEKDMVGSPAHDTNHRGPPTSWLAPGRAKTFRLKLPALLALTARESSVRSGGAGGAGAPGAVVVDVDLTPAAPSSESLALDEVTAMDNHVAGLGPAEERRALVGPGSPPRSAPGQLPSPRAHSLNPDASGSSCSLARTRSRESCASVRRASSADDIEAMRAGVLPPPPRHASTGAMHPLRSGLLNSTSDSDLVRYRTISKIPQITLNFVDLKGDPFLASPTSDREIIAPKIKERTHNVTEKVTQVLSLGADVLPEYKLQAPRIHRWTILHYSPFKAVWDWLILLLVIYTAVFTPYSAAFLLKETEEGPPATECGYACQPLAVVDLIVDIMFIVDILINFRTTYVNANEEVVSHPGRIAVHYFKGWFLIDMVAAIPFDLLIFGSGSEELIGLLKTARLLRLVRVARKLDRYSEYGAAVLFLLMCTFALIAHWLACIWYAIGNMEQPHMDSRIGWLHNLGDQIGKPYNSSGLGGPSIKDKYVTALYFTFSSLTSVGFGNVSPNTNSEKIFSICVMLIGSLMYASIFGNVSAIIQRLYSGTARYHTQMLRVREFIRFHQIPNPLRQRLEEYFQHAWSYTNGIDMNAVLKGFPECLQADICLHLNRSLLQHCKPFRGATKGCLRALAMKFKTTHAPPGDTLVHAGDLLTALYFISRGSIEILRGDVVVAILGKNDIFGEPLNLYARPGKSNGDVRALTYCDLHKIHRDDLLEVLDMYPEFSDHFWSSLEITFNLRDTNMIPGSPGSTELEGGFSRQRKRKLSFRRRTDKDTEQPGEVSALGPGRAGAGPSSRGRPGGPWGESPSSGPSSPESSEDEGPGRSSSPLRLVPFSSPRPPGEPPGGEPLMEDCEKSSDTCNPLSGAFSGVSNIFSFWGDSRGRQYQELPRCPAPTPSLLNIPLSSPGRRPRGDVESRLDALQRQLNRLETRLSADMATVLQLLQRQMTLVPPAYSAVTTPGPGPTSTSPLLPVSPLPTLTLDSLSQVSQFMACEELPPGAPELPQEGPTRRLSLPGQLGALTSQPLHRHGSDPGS
Sequence of Retinoic acid receptor RXR-alpha (Homo sapiens) (P19793 whole entry, looked up): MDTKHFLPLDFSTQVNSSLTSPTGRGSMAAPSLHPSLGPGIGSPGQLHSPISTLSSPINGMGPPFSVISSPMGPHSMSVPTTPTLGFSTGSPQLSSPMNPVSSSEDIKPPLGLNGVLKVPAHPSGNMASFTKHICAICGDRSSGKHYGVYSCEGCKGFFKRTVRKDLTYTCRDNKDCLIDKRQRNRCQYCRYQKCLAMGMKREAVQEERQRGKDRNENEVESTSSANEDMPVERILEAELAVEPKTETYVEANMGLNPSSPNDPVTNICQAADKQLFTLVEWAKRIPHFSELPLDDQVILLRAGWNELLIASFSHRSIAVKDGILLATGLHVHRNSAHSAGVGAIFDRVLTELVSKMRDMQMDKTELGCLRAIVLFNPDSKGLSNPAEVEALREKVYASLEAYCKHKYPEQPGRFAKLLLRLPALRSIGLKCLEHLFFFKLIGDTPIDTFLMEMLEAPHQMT

O=C(O)CCCCC(=O)O
Potency [1]: inactive | outcome [2]: inactive | max response [3]: -28.1% | outcome [4]: inactive | activity change % (negative = inhibition) [5]: 0.209% (inactive) | Potency [6]: inactive | Potency [7]: inactive

Oc1ccc(Cl)cc1Sc1cc(Cl)ccc1O
Potency [1]: inactive | outcome [2]: inactive | Potency [7]: inactive

C[C@H](CCC(=O)O)[C@H]1CC[C@H]2[C@@H]3C(=O)C[C@@H]4CC(=O)CC[C@]4(C)[C@H]3CC(=O)[C@]12C
Potency [6]: inactive

Cc1c2oc3c(C)ccc(C(=O)N[C@@H]4C(=O)N[C@H](C(C)C)C(=O)N5CCC[C@H]5C(=O)N(C)CC(=O)N(C)[C@@H](C(C)C)C(=O)O[C@@H]4C)c3nc-2c(C(=O)N[C@@H]2C(=O)N[C@H](C(C)C)C(=O)N3CCC[C@H]3C(=O)N(C)CC(=O)N(C)[C@@H](C(C)C)C(=O)O[C@@H]2C)c(N)c1=O (I: T[dV]P[Sar][NMeV] / II: T[dV]P[Sar][NMeV]; ester I:1-I:C, II:1-II:C; linker I:N-II:N via Actinocin(9to1))
outcome [2]: inactive | outcome [8]: inactive | max response [9]: -13.6% and -1.23% | Potency [10]: 31.6 nM (active) and 14.1 nM (active) | Potency [5]: 0.0501 µM (active) | Potency [6]: inactive

Oc1c(I)cc(Cl)c2cccnc12
outcome [2]: inactive | outcome [8]: inactive | activity change % (negative = inhibition) [5]: -33.1% (inactive) | Potency [6]: inactive | Potency [7]: inactive

NC(=NCCCCCCN=C(N)/N=C(\N)Nc1ccc(Cl)cc1)/N=C(\N)Nc1ccc(Cl)cc1
outcome [8]: inactive | max response [9]: 21.2% | Potency [10]: 39.8 µM (active) | Potency [6]: inactive | Potency [7]: inactive

CCCCC(=O)O[C@]1(C(=O)CO)CC[C@H]2[C@@H]3CCC4=CC(=O)CC[C@]4(C)[C@H]3[C@@H](O)C[C@@]21C
Potency [6]: inactive

From PubChem BioAssay (NCATS)
